From PubChem BioAssay (NCATS)
Inconclusive results are not listed. Activity calls are given as the source filed them. Unless noted, the call rests on the fitted dose curve; in most records, active means well fitted curve in the direction sought with a large enough effect; inconclusive means small, poorly fitted or top-dose-only effect, or another doubt; inactive means no such curve, though single readings can be large; an effect the other way counts as inactive or inconclusive.

Key:
[1] = Cell Viability - BJ (AID 421; calls by dose curve;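 further: potency means the concentration at half of the fitted maximal effect; cells exposed to compound for 40 hours at 37 °C before readout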); conditions: BJ fibroblast viability, qHTS
How it was run: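 Cytotoxicity in human BJ foreskin fibroblasts is scored as loss of cellular ATP after a 40-hour exposure, measured by luciferase luminescence. Controls are DMSO and 100 uM tamoxifen.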

[2] = Cell Viability - Jurkat (AID 426;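 active means dose-dependent loss of cell ATP signal giving a full or clear fitted curve, ranked by lower potency value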;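 further: potency means the concentration at half of the fitted maximal effect; cells exposed to compound for 40 hours at 37 °C before ATP read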); conditions: qHTS
How it was run: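 Cytotoxicity taken as drop in cellular ATP (CellTiter-Glo luminescence, 20 min room temperature) after 40 hr, 37C treatment of 5000 Jurkat Clone E6-1 cells per well; concentration-response fitted with Hill equation for AC50.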

[3] = Cell Viability - Hek293 (AID 427;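 active means compounds whose dose-response curve shows a full or clear partial loss of cell viability, called from curve shape rather than a numeric limit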;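 further: potency means the concentration at half of the fitted maximal effect; cells exposed to compound for 40 hours at 37 °C before reading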); conditions: qHTS
How it was run: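 qHTS, human embryonic kidney (adenovirus-transformed) cells; 40 hr cpd, 37 °C; CellTiter-Glo ATP luminescence. Norm: DMSO = 0, 100 uM tamoxifen = 100% inhibition. Hill-fit AC50.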

[4] = Cell Viability - HepG2 (AID 433; calls by dose curve;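 further: potency means the concentration at half of the fitted maximal effect; potency for ATP loss meaning cytotoxicity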); conditions: qHTS
How it was run: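 ATP luminescence (CellTiter-Glo) after 40 h compound exposure, 37 °C, HepG2, 1500 cells/well, complete medium. Normalized: DMSO = basal, 100 uM tamoxifen = 100% inhibition. AC50 via standard Hill equation.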

[5] = Cell Viability - MRC5 (AID 434; calls by dose curve;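 further: potency means the concentration at half of the fitted maximal effect; cells exposed to compound for 40 hours at 37 °C; potency reflects cytotoxicity seen as loss of intracellular ATP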); conditions: MRC5 lung fibroblast viability, qHTS
How it was run: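 Decrease in intracellular ATP, quantified by luciferase light output, reflects compound toxicity toward MRC5 cells exposed for 40 hr in complete culture medium. Concentration-response curves, scaled between DMSO and 100 uM tamoxifen, gave AC50 values.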

[6] = Cell Viability - SK-N-SH (AID 435; calls by dose curve; further: potency means the concentration at half of the fitted maximal effect); conditions: SK-N-SH neuroblastoma cell viability qHTS
How it was run: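 CellTiter-Glo ATP luminescence, 20 min RT read; cells pre-plated 5 hr, compound 40 hr at 37 °C, 1500 cells/well, complete medium. Normalized DMSO = 0, 100 uM tamoxifen = 100% inhibition; Hill-fit AC50.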

[7] = target: Mitogen-activated protein kinase 10 (Mus musculus) (UniProt Q61831); assay: JNK3 AlphaScreen Assay (AID 530; active means well fitted curve in either direction with a large enough effect, not every such curve was filed as active;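 further: kinase came from lysate of stimulated human HepG2 cells; signal reports phosphorylation of biotinylated GST-cJun 1-79 at Ser73 with 10 µM ATP; on the % scale 0 is the no-effect control and ±100 the full control effect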)
How it was run: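 Phosphorylation of biotinylated GST-cJun(1-79) at Ser73 is measured by AlphaScreen proximity luminescence. Enzyme is JNK3 in HepG2 lysates activated with interleukin-1beta and tumor necrosis factor alpha; ATP is 10 uM final.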

[8] = Cell Viability - N2a (AID 540); conditions: N2a mouse neuroblastoma cell viability; activity change, negative = cytotoxicity: at 92.2 µM (top of the series);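 further: plate controls were DMSO alone for no effect and tamoxifen control for full effect; nearly all actives have a fitted effect of over 45% in size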
How it was run: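 CellTiter-Glo ATP luminescence, read 20 min after reagent at room temperature, reported viability following 40 h compound treatment at 37 °C. N2a mouse neuroblastoma cells seeded 1500/well; Hill equation gave AC50.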

[9] = Cell Viability - NIH 3T3 (AID 541); conditions: NIH 3T3 cell viability, qHTS; activity change, negative = cytotoxicity: at 92.2 µM (top of the series);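 further: plate controls were DMSO alone for no effect and tamoxifen positive control for full effect; nearly all actives have a fitted effect of over 25% in size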
How it was run: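 Intracellular ATP (CellTiter-Glo luminescence, 20 min at room temperature) measured after 40 hr compound exposure at 37 °C of 1000 NIH 3T3 mouse fibroblasts/well in complete medium; AC50 derived by Hill-equation modelling of qHTS concentration-response curves.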

[10] = Cell Viability - HUV-EC-C (AID 542); further: on the % scale 0 is the no-effect control and ±100 the full control effect; nearly all actives have a fitted effect of over 35% in size
How it was run: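 CellTiter-Glo luminescence measured ATP loss in HUV-EC-C cells (1000/well) after 40 hr compound exposure at 37 °C, in complete culture medium. Concentration-response data were Hill-fitted to give AC50.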

[11] = Cell Viability - H-4-II-E (AID 543); further: on the % scale 0 is the no-effect control and ±100 the full control effect; nearly all actives have a fitted effect of over 35% in size
How it was run: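 CellTiter-Glo luminescence (intracellular ATP) measured after 40 h compound exposure at 37 °C in H-4-II-E rat hepatoma cells seeded at 1500/well. Values are AC50s fitted with the standard Hill equation.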

[12] = Cell Viability - SH-SY5Y (AID 544); conditions: SH-SY5Y neuroblastoma cell viability; viability change, negative = cytotoxic: at 92.2 µM (top of the series); further: nearly all actives have a fitted effect of over 55% in size
How it was run: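 Cytotoxicity measured via ATP-dependent luciferase luminescence (CellTiter-Glo) following 40 h, 37 °C exposure of 1500 SH-SY5Y cells per well. Concentration-response data were fitted with the standard Hill equation to give AC50.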

[13] = Cell Viability - Renal Proximal Tubule (AID 545); conditions: renal proximal tubule cells viability, primary cells of rat origin; activity change, negative = cytotoxicity: at 91.7 µM (top of the series); further: nearly all actives have a fitted effect of over 40% in size
How it was run: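 Rat kidney proximal tubule cells, freshly isolated; 1000 cells/well, 5 hr settle, compound 40 hr 37 °C. CellTiter-Glo 20 min RT, luminescence read. AC50 by standard Hill fit.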

[14] = Cell Viability - Mesenchymal (AID 546); conditions: mesenchymal cells viability, qHTS; activity change, negative = cytotoxicity: at 91.7 µM (top of the series);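 further: cells exposed to compound for 40 hours before reading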
How it was run: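 In this qHTS cytotoxicity format, glomerulus-derived human mesenchymal kidney cells received compound for 40 hr, then luciferase-based ATP quantitation. Concentration-response data were fitted with the Hill equation.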

[15] = Cellular Toxicity (caspase-3) HepG2 (AID 654);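 further: cells exposed to compound for 16 hours before reading; 0% = DMSO alone and 100% = caspase signal from 100 µM tamoxifen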
How it was run: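 Caspase 3/7 activation is measured as a luminescence increase (aminoluciferin substrate) after 16 h compound exposure of human hepatocarcinoma HepG2 cells. AC50 values are Hill fits, scaled between DMSO baseline and 100 uM tamoxifen stimulation.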

[16] = Cellular Toxicity (caspase-3) Jurkat (AID 655); conditions: Jurkat caspase-3 activation, luminescence; caspase-3 activation: at 92.2 µM (top of the series), DMSO = 0%, tamoxifen = 100%;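 further: cells exposed to compound for 16 h at 37 °C before reading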
How it was run: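 Luminescent caspase-3/7 readout (aminoluciferin substrate cleavage) in human T-cell leukemia Jurkat cells after 16 hr compound exposure. Concentration-response normalized to DMSO and 100 uM tamoxifen; AC50 by standard Hill equation.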

[17] = Cellular Toxicity (caspase-3) HUV-EC-C (AID 656)
How it was run: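 Luminescent caspase-3/7 activation (aminoluciferin substrate cleavage) in HUV-EC-C cells after 16 hr compound exposure, 37°C. Signal normalized to DMSO basal and 100 uM tamoxifen as 100%; AC50 from concentration-response fitted with the Hill equation.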

[18] = Cellular Toxicity (caspase-3) BJ (AID 658); conditions: Potency: caspase-3 activation;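 further: cells exposed to compound for 16 hours; 0% = DMSO basal and 100% = 10 µM staurosporine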
How it was run: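 Plated BJ cells (1000/well) rested 5 hr, received compound for 16 hr at 37 °C, then Caspase-Glo 3/7 reagent for 1 hr at room temperature before luminescence reading.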

[19] = Cellular Toxicity (caspase-3) MRC-5 (AID 659);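 further: cells exposed to compound for 16 h at 37 °C; 0% = DMSO basal and 100% = 10 µM staurosporine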
How it was run: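 Apoptosis readout in MRC-5 cells: luciferase light generated after caspase 3/7 cleaves a peptide-aminoluciferin substrate, measured post 16 hr compound incubation at 37 °C.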

[20] = Cellular Toxicity (caspase-3) Mesangial (AID 660); conditions: mesangial cells, normalized: DMSO 0%, 100 µM tamoxifen 100%; at 91.7 µM (top of the series);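 further: combined caspase 3 and 7 activity read by Caspase-Glo luminescence; cells exposed to compound for 16 h before the caspase read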
How it was run: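 Caspase 3/7 activation measured by Caspase-Glo 3/7 luminescence (20 min, room temperature) following 16 h exposure of mesangial cells (1000/well); AC50 from Hill-equation fit, normalized to DMSO and 100 uM tamoxifen.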

[21] = Cellular Toxicity (caspase-3) SK-N-SH (AID 661); conditions: SK-N-SH caspase-3 activation, qHTS; caspase-3 activation: at 91.7 µM (top of the series), DMSO as zero, staurosporine as full;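 further: cells exposed to compound for 16 hours; 0% = DMSO basal and 100% = 10 µM staurosporine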
How it was run: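 Caspase 3/7 activation was read by luminogenic substrate cleavage after 16 hour treatment of SK-N-SH cells. Signal was scaled between DMSO and 10 uM staurosporine, and concentration-response data were fitted with the Hill equation for AC50.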

[22] = Cellular Toxicity (caspase-3) H-4-II-E (AID 663); conditions: H-4-II-E rat hepatoma; Potency: caspase-3 activation; caspase-3 activation: at 92.2 µM (top of the series), scaled: DMSO 0%, 100 µM tamoxifen 100%;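 further: cells exposed to compound for 16 hr before readout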
How it was run: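 Caspase 3/7 activation measured in H-4-II-E cells in complete culture medium after 16 hr treatment at 37 °C, using luciferase-coupled substrate readout; AC50 values come from Hill-equation fits of normalized concentration-response data.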

CCCCCC/C(C=O)=C\c1ccccc1
inactive: Potency [1] > 92 µM | Potency [2] > 92 µM | Potency [3] > 92 µM | Potency [4] > 92 µM | Potency [5] > 92 µM | Potency [6] > 92 µM | Potency [7] | Potency [8] | Potency [9] | Potency [10] | Potency [11] | Potency [12] | Potency [13] | Potency [14] | Potency [15] | Potency [16] | Potency [17] | Potency [18] | outcome [19] | caspase-3 activation [20] 1.26% | caspase-3 activation [21] -0.582% | caspase-3 activation [22] 0.146%
